According to PubChem BioAssay AID651903 (Broad Institute, 2012):
The whole screen tested about 22,000 compounds, of which about 1,100 (5%) were called active. The sample holds actives, similar compounds and a random draw of the others, so the mix is not that of the screen. Values without a mark were called inactive. No stated cut-off is given here; in the data, active means activity score above about 55%; inconclusive means no clear call, values can overlap the other calls; inactive means below that.

Assay: T. cruzi growth inside host cells – cell-based, plate reader, single point, set 2, primary screen (AID 651903);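 further: parasites and compound incubated about four days before reading; 0% = median of neutral control wells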
Conditions: intracellular Trypanosoma cruzi in host cells, at 5.01 µM, stronger effect = higher value

Q: Which activity score (inhibition) does the source give for `C[C@@H]1CN([C@H](C)CO)C(=O)Cc2cc(NC(=O)CCCN(C)C)ccc2O[C@@H]1CN(C)Cc1ccc(Oc2ccccc2)cc1` here?
A: -28.8%

Q: With `C[C@H]1CN([C@@H](C)CO)C(=O)c2cccc(NC(=O)c3cnccn3)c2O[C@@H]1CN(C)Cc1ccc(Oc2ccccc2)cc1` as the compound, how does the activity score (inhibition) read?
A: 38.8%

Q: Which activity score (inhibition) does the source give for `Cc1ccc(S(=O)(=O)N(C)C[C@H]2Oc3ccc(NC(=O)Nc4cccc5ccccc45)cc3CC(=O)N([C@H](C)CO)C[C@H]2C)cc1` here?
A: 60.6% (active)

Q: For `C[C@H](CO)N1C[C@H](C)[C@H](CN(C)C(=O)Nc2ccc3c(c2)OCO3)Oc2ccc(NC(=O)Nc3ccccc3)cc2CC1=O`, which activity score (inhibition) is on record?
A: -2.34%

Q: For `C[C@@H]1CN([C@@H](C)CO)C(=O)c2cccc(NC(=O)c3nc4ccccc4s3)c2O[C@H]1CN(C)S(=O)(=O)c1cccs1`, which activity score (inhibition) is on record?
A: 28.4%

Q: With `C[C@H]1CN([C@@H](C)CO)C(=O)CCCn2nncc2CO[C@@H]1CN(C)S(=O)(=O)c1ccccc1C#N` as the compound, how does the activity score (inhibition) read?
A: -9.5%

Q: For `C[C@@H]1CN([C@@H](C)CO)C(=O)c2cccc(N(C)C)c2O[C@H]1CN(C)S(=O)(=O)c1cccs1`, which activity score (inhibition) is on record?
A: -13.3%

Q: Which activity score (inhibition) does the source give for `COc1ccc(-c2cnc3c(c2)C(=O)N([C@H](C)CO)C[C@H](C)[C@H](CN(C)S(=O)(=O)c2ccccc2)O3)cc1` here?
A: 26.3%

Q: With `C[C@@H]1CN([C@H](C)CO)C(=O)Cc2cc(NC(=O)Nc3cccc4ccccc34)ccc2O[C@@H]1CN(C)Cc1ccc(C(=O)O)cc1` as the compound, how does the activity score (inhibition) read?
A: -16%

Q: With `C[C@H]1CN([C@@H](C)CO)C(=O)c2cccc(NS(C)(=O)=O)c2O[C@@H]1CN(C)C(=O)Nc1ccc(F)cc1` as the compound, how does the activity score (inhibition) read?
A: -4.72%

Q: For `CC(C)NC(=O)Nc1ccc2c(c1)C(=O)N([C@H](C)CO)C[C@H](C)[C@@H](CN(C)Cc1ccc(C(F)(F)F)cc1)OCCCC[C@@H](C)O2`, which activity score (inhibition) is on record?
A: -27.7%

Q: For `CC(C)NC(=O)Nc1ccc2c(c1)CC(=O)N([C@H](C)CO)C[C@@H](C)[C@@H](CN(C)Cc1ccc(C(=O)Nc3ccccc3N)cc1)O2`, which activity score (inhibition) is on record?
A: 52.3%

Q: Which activity score (inhibition) does the source give for `Cc1ccc(S(=O)(=O)N(C)C[C@H]2Oc3c(NC(=O)c4ccc(-c5nccs5)cc4)cccc3C(=O)N([C@H](C)CO)C[C@H]2C)cc1` here?
A: 69.5% (active)

Q: Which activity score (inhibition) does the source give for `C[C@@H]1CN([C@@H](C)CO)C(=O)c2cc(NC(=O)Nc3ccccc3)ccc2O[C@H]1CN(C)C(=O)Nc1ccc(F)cc1` here?
A: -1.8%

Q: For `Cc1ccc(S(=O)(=O)N(C)C[C@@H]2Oc3c(NC(=O)c4nc5ccccc5s4)cccc3C(=O)N([C@H](C)CO)C[C@@H]2C)cc1`, which activity score (inhibition) is on record?
A: 81.1% (active)

Q: With `C[C@H]1CN([C@@H](C)CO)C(=O)c2cccc(NC(=O)CCCCCC(=O)Nc3ccccc3N)c2O[C@@H]1CN(C)CC1CCCCC1` as the compound, how does the activity score (inhibition) read?
A: 81.9% (active)

Q: For `C[C@@H]1CN([C@@H](C)CO)C(=O)c2cc(NS(=O)(=O)c3ccc(Cl)cc3)ccc2O[C@H]1CN(C)S(=O)(=O)c1cn(C)cn1`, which activity score (inhibition) is on record?
A: -11.5%

Q: For `COc1ccc(CN(C)C[C@H]2Oc3c(NC(=O)c4ccncc4)cccc3C(=O)N([C@H](C)CO)C[C@@H]2C)cc1`, which activity score (inhibition) is on record?
A: 80.9% (active)

Q: Which activity score (inhibition) does the source give for `CC(C)NC(=O)Nc1ccc2c(c1)C(=O)N([C@H](C)CO)C[C@H](C)[C@H](CN(C)Cc1ccc(C(=O)O)cc1)OCCCC[C@@H](C)O2` here?
A: -25.6%

Q: For `C[C@@H]1CN([C@H](C)CO)C(=O)Cc2cc(NC(=O)c3ccncc3)ccc2O[C@@H]1CN(C)Cc1ccncc1`, which activity score (inhibition) is on record?
A: -11.9%

Q: With `C[C@H](CO)N1C[C@H](C)[C@@H](CN(C)Cc2ccc(C(F)(F)F)cc2)Oc2ccc(NC(=O)CCC(F)(F)F)cc2C1=O` as the compound, how does the activity score (inhibition) read?
A: 7.64%

Q: For `C[C@H](CO)N1C[C@H](C)[C@H](CN(C)Cc2ccc(-c3ccccc3)cc2)Oc2ccc(NC(=O)Nc3ccc(F)cc3)cc2CC1=O`, which activity score (inhibition) is on record?
A: 58.8% (active)

Q: With `C[C@H]1CN([C@@H](C)CO)C(=O)c2cccc(NC(=O)c3ccc(-c4nccs4)cc3)c2O[C@H]1CN(C)Cc1ccc(C(=O)O)cc1` as the compound, how does the activity score (inhibition) read?
A: -0.442%

Q: With `CNC[C@H]1Oc2ccc(NS(=O)(=O)c3ccc(F)cc3)cc2C(=O)N([C@@H](C)CO)C[C@@H]1C` as the compound, how does the activity score (inhibition) read?
A: -7.11%
